# Reference: PubChem BioAssay
# Key:
# [1] = test system: Human papillomavirus type 1a protein E7 (residues 44-93); experiment: HPV1a E7 fragment binders on microarrays, primary screen, biochemical, small-molecule microarray, residues 44-93, 635 nm fluorescence (AID 1108); details: small-molecule microarray binding, fluorescence 635 nm; higher = more signal;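 further: E7 fragment applied at 1 µg/mL in TBST for 1 h at 4 C; score combines spot fluorescence with its signal to noise ratio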
# [2] = modulators of HCV replicon luciferase signal, primary screen, HCV replication inhibitor project, Huh7 cells, luciferase reporter (AID 1109); details: 48 h, higher = more signal;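 further: huh7 hepatoma cells harbouring a luciferase neomycin HCV replicon reporter; luciferase luminescence as measure of HCV replicon replication; test concentration not given here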
# [3] = biological target: Left-right determination factor 2 (Homo sapiens) (UniProt O00292); experiment: LEFTY2 binders on small-molecule microarrays, primary screen, biochemical, small-molecule microarray, 635 nm fluorescence scan (AID 1110); details: LEFTY2 binding, higher = more signal
# Chain of Left-right determination factor 2 (Homo sapiens) (O00292 whole entry, looked up): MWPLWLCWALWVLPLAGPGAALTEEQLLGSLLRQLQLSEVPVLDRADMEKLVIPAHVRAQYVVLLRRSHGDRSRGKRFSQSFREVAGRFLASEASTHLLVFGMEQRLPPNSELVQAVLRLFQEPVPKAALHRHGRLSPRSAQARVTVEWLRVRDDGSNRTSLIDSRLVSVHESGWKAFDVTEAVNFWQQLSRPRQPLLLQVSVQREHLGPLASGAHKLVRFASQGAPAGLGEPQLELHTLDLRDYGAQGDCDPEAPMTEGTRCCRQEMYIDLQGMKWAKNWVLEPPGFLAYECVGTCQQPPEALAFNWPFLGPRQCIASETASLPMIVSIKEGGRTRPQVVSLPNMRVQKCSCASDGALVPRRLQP
# [4] = biological target: Calmodulin-1 (Homo sapiens) (UniProt P0DP23); experiment: CALM1 binders on microarrays, EGTA buffer, profiling panel, biochemical, small-molecule microarray, Cy5-labelled CALM1 (AID 1111); details: Cy5-CALM1 binding fluorescence, higher = more signal;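 further: labelled calmodulin applied in Tris saline Tween buffer holding calcium plus EGTA and DTT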
# [5] = biological target: Calmodulin-1 (Homo sapiens) (UniProt P0DP23); experiment: calcium-bound CALM1 binders on microarrays, profiling panel, artefact control for SMM control-protein annotation, biochemical, small-molecule microarray, Cy5-labelled CALM1, plus calcium (AID 1112); details: Cy5-CALM1 binding fluorescence, higher = more signal;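 further: score merges spot fluorescence with signal to noise from triplicate slides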
# [6] = small-molecule microarray binders of probe aWnt5a, primary screen, biochemical, biotinylated probe, 635/667 nm fluorescence (AID 1113); details: higher = more signal;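 further: score merges 667 nm fluorescence intensity with signal-to-noise per printed feature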
# [7] = small-molecule microarray binders of probe aShh, primary screen, biochemical, biotinylated probe, 635/667 nm fluorescence (AID 1114); details: higher = more signal;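 further: probe is biotin-labelled aShh protein from a stem cell growth factor screen; measures binding of labelled protein to compounds printed on the slide; score merges feature fluorescence at 667 nm with signal-to-noise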
# [8] = small-molecule microarray binders of probe aNog, primary screen, biochemical, biotinylated probe, 635/667 nm fluorescence (AID 1115); details: higher = more signal;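 further: probe is biotinylated aNog protein used at 0.15 µg/mL for 1 h at 4 C; z-score combines 667 nm fluorescence of each spot with its signal to noise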
# [9] = biological target: Torsin-1A-interacting protein 1 (Homo sapiens) (UniProt Q5JTV8); experiment: LAP1 binders from COS7 cell lysate, primary screen, small-molecule microarray, 635/667 nm fluorescence (AID 1116); details: COS7-hLAP1 lysate binding, 635 nm fluorescence, higher = more signal
# Chain of Torsin-1A-interacting protein 1 (Homo sapiens) (Q5JTV8 whole entry, looked up): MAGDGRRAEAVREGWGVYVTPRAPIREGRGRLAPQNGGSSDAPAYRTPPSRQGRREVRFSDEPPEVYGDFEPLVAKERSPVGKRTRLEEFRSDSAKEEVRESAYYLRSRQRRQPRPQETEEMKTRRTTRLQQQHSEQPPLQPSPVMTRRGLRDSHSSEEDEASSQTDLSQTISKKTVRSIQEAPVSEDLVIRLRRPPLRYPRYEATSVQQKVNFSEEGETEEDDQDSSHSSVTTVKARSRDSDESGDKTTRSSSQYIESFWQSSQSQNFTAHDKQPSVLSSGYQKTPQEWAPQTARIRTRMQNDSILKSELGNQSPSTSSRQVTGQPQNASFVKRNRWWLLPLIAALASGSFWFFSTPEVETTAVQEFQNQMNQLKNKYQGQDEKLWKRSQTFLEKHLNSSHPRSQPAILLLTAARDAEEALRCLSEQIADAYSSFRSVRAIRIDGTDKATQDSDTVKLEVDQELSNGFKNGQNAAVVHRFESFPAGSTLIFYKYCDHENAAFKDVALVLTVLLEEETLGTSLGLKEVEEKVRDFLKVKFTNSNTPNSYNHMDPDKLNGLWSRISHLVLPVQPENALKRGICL
# [10] = biological target: Alpha-bungarotoxin (Bungarus multicinctus) (UniProt P60615); experiment: alpha-bungarotoxin binders on microarray, profiling panel, artefact control for SMM control protein annotation, biochemical, small-molecule microarray, Alexa647 label, 635/667 nm fluorescence (AID 1117); details: alpha-BTX-A647 binding fluorescence, higher = more signal
# Chain of Alpha-bungarotoxin (Bungarus multicinctus) (P60615 whole entry, looked up): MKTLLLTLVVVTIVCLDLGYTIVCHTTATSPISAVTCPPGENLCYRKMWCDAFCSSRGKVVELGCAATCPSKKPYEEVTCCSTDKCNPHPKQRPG
SMILES,composite z-score [1],z-score [2],composite z-score [3],composite z-score [4],composite z-score [5],composite z-score [6],composite z-score [7],composite z-score [8],composite z-score [9],composite z-score [10]
CN1C(=O)C2C=CC(C(O)c3cccs3)N(N(c3ccccc3)c3ccccc3)C2C1=O (stereo not given),1.28,0.053,-0.632,1.07,0.831,0.143,0.131,-0.267,0.713,1.79
COC(=O)[C@]1(Cc2ccccc2N=[N+]=[N-])N=C(c2ccc(OCCCO)cc2)O[C@@H]1c1ccccc1CN=[N+]=[N-],1.37,-3.42,0.112,0.149,-0.529,-0.148,-0.0324,1.14,1.3,0.874
CC1(C)OB(/C=C\CC(OC(=O)c2ccncc2)c2ccccc2)OC1(C)C (stereo not given),0.0565,-0.382,-1.46,-2.58,-2.34,-0.124,0.0469,-0.76,0.161,-0.778
COc1ccc(C(=O)Nc2cccc(CN3C(=O)[C@]4(O[C@H](CC(=O)N(CCO)Cc5ccccc5)[C@@H]([Si](C)(C)c5ccc(OC)cc5)[C@@H]4C)c4ccccc43)c2)cc1,0.753,-3.73,0.546,-0.0878,-0.342,0.093,-0.0192,-0.0315,0.566,0.696
[N-]=[N+]=NCc1ccccc1[C@H]1OC(c2ccc(OCCCO)cc2)=N[C@@]1(Cc1ccccc1N=[N+]=[N-])C(=O)O,1.41,-0.304,-0.0361,1.82,0.83,-0.0161,0.385,0.19,0.765,1.98
CC(=O)NCCCC[C@@H]1NC(=O)[C@H]2C[C@@H](C(=O)NCCCCCN)[C@@H](c3ccc(O)cc3)N2C1=O,1.36,0.199,0.777,0.536,0.973,-0.1,-0.0211,-0.221,0.852,0.988
Cc1ccc(S(=O)(=O)N2[C@@H](c3ccccc3)C(C(=O)O)=C[C@H]2C(C)(C)C)cc1,1.15,-1.25,0.261,2.24,0.75,-0.0718,-0.107,-0.0252,1.49,1.94
CN1C2C=C(c3ccc(CO)cc3)C(C3C(=O)N(C(N)=O)C(=O)C32)C1C1CC1 (stereo not given),0.249,-0.31,-0.423,-0.273,-0.915,-0.176,-0.229,-0.226,0.192,0.334
COC(=O)[C@H]1N=C(c2ccc(OCCCO)cc2)O[C@H]1c1ccccc1N=[N+]=[N-],1.05,-1.78,-0.223,0.203,0.28,0.16,0.468,1.29,0.451,1.08
CC[C@@H](O[Si](C#C[Si](C(C)C)(C(C)C)C(C)C)(C(C)C)C(C)C)c1cn(Cc2cccc(Cl)c2)nn1,0.906,-0.959,0.374,0.0371,-0.461,-0.0194,-0.154,-0.124,0.403,0.485
COc1ccc([Si](C)(C)[C@H]2[C@H](CC(=O)N(CCO)Cc3ccccc3)O[C@@]3(C(=O)N(Cc4ccc(N5C(=O)c6cccc7cccc5c67)cc4)c4ccccc43)[C@@H]2C)cc1,1.28,-3.78,0.544,0.605,0.103,0.0495,0.19,0.945,0.869,0.753
COCCCNC(=O)[C@@]1(Cc2ccccc2I)c2ccccc2C(=O)N(C2CCCCC2)[C@H]1c1ccc(CO)cc1,1.13,-1.45,-0.418,0.634,0.305,-0.0061,0.313,-0.417,1.57,1.19
COc1ccc([Si](C)(C)[C@@H]2[C@@H](CC(=O)N3Cc4ccccc4C[C@H]3CO)O[C@]3(C(=O)N(Cc4ccc(I)cc4)c4ccccc43)[C@H]2C)cc1,1.3,-3.76,0.878,0.186,0.426,-0.0472,-0.304,-0.503,0.224,0.308
COC(=O)C(CC#Cc1ccc2c(c1)[C@]1(C(=O)N2)[C@H](C(=O)NC[C@H](O)c2ccccc2)[C@H]2C(=O)O[C@H](c3ccccc3)[C@H](c3ccccc3)N2[C@@H]1c1ccc(O)cc1)C(=O)OC,-0.603,-1.7,-0.357,-0.113,-0.327,-0.217,-0.138,-0.121,-0.223,-0.111
CC(C)c1ccc(NN2C(C(O)C3=C[C@H]4C[C@@H](C3)C4(C)C)C=CC3C(=O)N(c4ccccc4)C(=O)C32)cc1 (stereo not given in full),0.796,-0.637,0.368,2.46,0.977,0.0403,0.907,2.06,1.54,1.64
C[C@H]1C2[C@H](Cc3ccccc3)NC(=O)[C@]23C(=O)N[C@@H](Cc2ccccc2)C(=O)N2CCC[C@H]2C(=O)NC/C=C/CC/C=C/C3[C@@H]2O[C@]12C (stereo not given in full),0.611,-0.382,0.148,-0.133,-0.945,-0.156,-0.221,-0.0503,0.0565,0.857
CC(C)Cc1ccc(CN2CC[C@@H](NC(=O)c3ccccc3)C2)cc1,-0.979,-4.02,0.0756,-0.816,-0.524,-0.159,-0.345,-0.367,0.367,1.01
